# High-throughput results as filed in PubChem.
# Pin1 inh = qHTS Assay to Find Inhibitors of Pin1 | Pin1 FP peptide displacement, HiFluor488, 10 min | Potency, µM (doses to about 115 µM), most hits filed as inhibitors | 390,000 tested, 0.009% active; active = well fitted inhibition curve with a large enough effect in the polarisation, with a control signal flat, not every such curve was filed as active; inconclusive = small, poorly fitted or top-dose-only effect, or effect the other way, or a change in a side signal; inactive = no such curve, though single readings can be large or run the other way; the % refers to the polarisation
# PI5P4K alpha inh = qHTS for Inhibitors of phosphatidylinositol 5-phosphate 4-kinase (PI5P4K); max response, %; PI5P4Kalpha enzyme, ADP-Glo luminescence, 60 min; hits give low values; Phosphatidylinositol 5-phosphate 4-kinase type-2 alpha (Homo sapiens), P48426; 330,000 tested, 1.2% active; AID 652105, 2013; active = max response of -50% or lower; inconclusive = between -30% and -50%; inactive = -30% or higher; note: value at the top dose of about 77 µM
#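 Single end-point luminescence (ADP-Glo) quantified ADP from PI5P4Kalpha turnover; ATP 5 microM final, 1 h at RT, 0.1% CHAPS and 0.28 mM EGTA in HEPES pH 7.4.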
# PI4K2A block = qHTS for small molecular inhibitors of PI4K2A; Phosphatidylinositol 4-kinase type 2-alpha (Homo sapiens), Q9BTU6; 420,000 tested, 0.13% active; activity change, negative = inhibition, % at 76.9 µM; purified PI4K2A, ADP-Glo luminescence, 1 h; hits give low values; AID 1346378, 2018; in the data active = activity change below about -50%; inconclusive = mostly about -30% to -49%
# Target sequence (Q9BTU6 whole entry, looked up): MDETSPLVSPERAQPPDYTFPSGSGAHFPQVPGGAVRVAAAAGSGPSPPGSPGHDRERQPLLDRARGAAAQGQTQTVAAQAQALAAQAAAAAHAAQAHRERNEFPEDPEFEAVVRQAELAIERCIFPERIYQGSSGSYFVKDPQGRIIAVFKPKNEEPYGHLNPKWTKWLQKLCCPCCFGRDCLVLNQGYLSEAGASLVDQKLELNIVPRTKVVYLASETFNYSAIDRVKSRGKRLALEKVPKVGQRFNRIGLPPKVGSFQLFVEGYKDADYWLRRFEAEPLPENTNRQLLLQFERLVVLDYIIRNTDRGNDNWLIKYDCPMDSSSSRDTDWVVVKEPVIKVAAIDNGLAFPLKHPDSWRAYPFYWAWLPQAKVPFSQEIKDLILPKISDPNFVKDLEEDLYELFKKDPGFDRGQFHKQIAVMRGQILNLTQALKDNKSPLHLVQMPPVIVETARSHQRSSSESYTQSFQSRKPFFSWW
#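 ADP-Glo luminescence measured ADP generated by PI4K2A enzyme (4 ug/mL before mixing) with 1.2 mM PI substrate (pre-mix) and 300 microM ATP (pre-mix). Tris pH7.5 buffer with MgCl2, Triton X-100; 1 h reaction at ambient temperature.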
# Tb PGK inh = qHTS Assay to Find Inhibitors of Phosphoglycerate Kinase. PGK/GAPDH coupled, Kinase-Glo luminescence, 60 min. Potency, µM (highest dose often 57.5 µM), hits mostly inhibitors. 380,000 tested, 0.043% active. AID 602233, 2012; active = well fitted inhibition curve with a large enough effect; inconclusive = small, poorly fitted or top-dose-only effect; inactive = no such curve, though single readings can be large or run the other way; note: nearly all actives have a fitted effect of over 60% in size
#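 Luminescent ATP detection (Kinase-Glo Plus) follows a 60-minute room-temperature incubation, with wells lacking PGK as controls. Buffer: 100 mM TEA (pH 7.6), 5 mM MgCl2, 0.01% Tween-20. Coupling enzyme GAPDH (100 nM final) supplies unstable 1,3-BPG in-well.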
# Hits are given with their value; i = inactive; ? = inconclusive; nt = no result given. The sample as a whole holds a higher share of hits than the screen did.
SMILES,Pin1 inh,PI5P4K alpha inh,PI4K2A block,Tb PGK inh
O=C(Nc1ccc(Br)cc1)c1cc(Br)cc(Br)c1O,nt,nt,i,nt
Sc1ccccc1Cl,nt,nt,i,nt
CN1C(=O)NC(=O)/C(=C/c2ccc([N+](=O)[O-])o2)C1=O,?,-82.4,?,14.1µM
CN1C(=O)NC(=O)/C(=C\c2ccc([N+](=O)[O-])o2)C1=O,?,-102.3,i,?
COc1cc(C=C2C(=O)NC(=O)NC2=O)ccc1O,?,i,?,i
CCC1(CCC(C)C)C(=O)NC(=O)NC1=O,nt,nt,i,nt
Cc1nc2ccccc2c(=O)n1-c1ccccc1Cl,nt,nt,i,nt
O=C1NC(=S)NC(=O)C1=Cc1c(Cl)cccc1Cl,i,?,i,i
Cc1cc(O)c2c(c1)C(=O)[C@@]13C(=C2O)C(=O)[C@H]2C(O)[C@@H]1[C@H]1C(O)[C@@H]3C(=O)C3=C(O)c4c(O)cc(C)cc4C(=O)[C@@]312 (stereo partly drawn),nt,nt,-76,nt
NC(=S)/N=C/c1c(O)[nH]c(=O)[nH]c1=O,?,-59.8,i,i
C[N+]1(C)[C@@H]2CC[C@H]1CC(OC(=O)C(CO)c1ccccc1)C2 (stereo partly drawn),i,i,i,i
O=C(N/N=C/C1C(=O)NC(=S)N(c2ccccc2)C1=O)c1cc(Br)c(O)c(Br)c1 (stereo not drawn),i,-95.6,i,i
C=CCNC(=S)/N=C/c1c(O)[nH]c(=O)[nH]c1=O,?,-51.9,i,i
O=C1NC(=S)NC(=O)C1=Cc1cccc2cc3ccccc3cc12,?,-70.2,i,i
COc1ccc(/C=N/N=C(/N)N[N+](=O)[O-])c(OC)c1,i,i,i,i
CN1C(=O)/C(=C\c2ccc(Br)s2)C(=O)NC1=S,i,-76.7,i,i
CCN1C(=O)CC(=O)N(CC)C1=S,nt,-55.0,i,i
CCOc1ccccc1N1C(=O)NC(=O)/C(=C/c2ccc3c4c(cccc24)CC3)C1=O,?,-64,i,i
CN1C(=O)C(=Cc2ccccc2Oc2ccc(Cl)c(F)c2)C(=O)N(C)C1=O,i,-52.2,i,i
CCCCCCCCN=Cc1c(O)[nH]c(=O)[nH]c1=O,i,i,i,i
C=CCn1c(O)c(C(CC)=NCc2cccnc2)c(=O)[nH]c1=O,?,i,i,i
O=C(Nc1ccc2oc(-c3cccnc3)nc2c1)c1ccc(-c2cccc(Cl)c2)o1,i,nt,i,i
O=C1NC(=O)C(=Cc2ccccc2Oc2ccc(F)cc2)C(=O)N1,i,?,?,i
CCN1C(=O)C(=C2C=C(C)OC(C)=C2)C(=O)N(CC)C1=S,i,i,i,i
Cc1ccc(/C=C2/C(=O)NC(=O)N(C)C2=O)cc1,i,i,i,i
SMILES,Pin1 inh,PI5P4K alpha inh,PI4K2A block,Tb PGK inh
CN(C)c1ccc(C=C2C(=O)NC(=O)NC2=O)cc1[N+](=O)[O-],i,?,i,i
C[N+]1([O-])[C@@H]2CC(OC(=O)[C@H](CO)c3ccccc3)C[C@H]1[C@@H]1O[C@@H]12 (stereo partly drawn),i,-59.3,i,i
O=C(Nc1ccc(Oc2ccc(Cl)cc2)c(Cl)c1)c1cc(I)cc(I)c1O,?,-54.6,i,i
CCN(CC)c1ccc(/C=C2\C(=O)NC(=O)N(Cc3ccco3)C2=O)cc1,?,-57.1,i,i
CCC(OC(C)=O)C(CC(C)NC)(c1ccccc1)c1ccccc1 (stereo not drawn),nt,nt,i,nt
COc1ccc(/C=C2/C(=O)NC(=O)N(c3ccc(C)c(C)c3)C2=O)cc1CN1C(=O)c2ccccc2C1=O,i,-66.4,i,i
O=C(O)CCn1cc(C=C2C(=O)NC(=S)NC2=O)c(-c2cccc(Cl)c2)n1,i,-86.3,i,i
CCC(=O)C(CCN(C)C)(c1ccccc1)c1ccccc1,nt,nt,i,nt
O=C1NC(=S)NC(=O)C1=Cc1ccc(OCc2ccccc2)cc1,i,-81.5,i,i
CCOC(=O)c1cc(C)sc1/N=C/C1C(=O)NC(=S)NC1=O,i,?,?,i
N/C(=N\N=C/c1ccc(-c2ccc(O)c(C(=O)O)c2)o1)N[N+](=O)[O-],?,nt,i,10µM
CCCCN1C(=O)/C(=C/c2ccc(N(C)C)cc2)C(=O)N(Cc2ccco2)C1=O,?,-64.3,i,i
O=C1NC(=S)NC(=O)C1=Cc1ccc(Br)s1,i,-84.8,i,i
COc1cc(/C=C2/C(=O)NC(=O)N(c3ccc(C)cc3)C2=O)cc(OC)c1OC,i,i,i,i
COC(=O)C1=Nc2ccccc2/C1=C\c1c(O)n(-c2cc(OC)ccc2OC)c(=O)[nH]c1=O,i,-66.5,i,i
COc1ccc(CN2Cc3cnnn3-c3ccccc3C2C#N)cc1 (stereo not drawn),i,i,i,i
